Target: T1, Arginase-2, mitochondrial (Homo sapiens) (UniProt P78540)
T1 sequence (whole entry): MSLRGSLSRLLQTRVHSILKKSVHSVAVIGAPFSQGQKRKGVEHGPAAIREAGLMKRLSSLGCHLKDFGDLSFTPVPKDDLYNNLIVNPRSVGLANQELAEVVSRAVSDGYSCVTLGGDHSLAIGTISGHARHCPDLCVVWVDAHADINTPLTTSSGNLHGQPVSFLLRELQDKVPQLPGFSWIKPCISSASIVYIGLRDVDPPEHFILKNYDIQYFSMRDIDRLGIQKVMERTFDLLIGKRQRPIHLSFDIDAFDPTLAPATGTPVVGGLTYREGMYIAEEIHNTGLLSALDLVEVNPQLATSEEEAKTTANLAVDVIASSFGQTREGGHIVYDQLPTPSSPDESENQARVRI
Assay: in vitro enzyme assay to detect the production of urea directly proportional to the activity of Arginase II
Type: functional
Parameters: scale not given: in the data most compounds retested in dose-response had high values
Conditions: 30 µM

SMILES	Percent Effect
Cc1ccc(CNCc2nnc3n2CC(C(F)(F)F)CC3)o1 (stereo not drawn)	-7.03%
CCOCCCNC(=O)c1cc(Br)c2c(c1)OCCO2	0.54%
Cc1cc(C(=O)N2CCCC(c3nccn3Cc3cscn3)C2)on1 (stereo not drawn)	9.19%
CC(=O)NCCNC(=O)c1cc(Br)c2c(c1)OCCO2	4.87%
COc1ccc(C(=O)N2C[C@@H](C(=O)O)[C@H](c3ccccc3)C2)c(O)c1	9.19%
Cc1cc(C)n(C2CN(Cc3noc(C4CC4)n3)C2)n1	8.11%
CC(=O)N1CCN(C(=O)Cn2ccc3c(Cl)cccc32)CC1	2.7%
CC1=Nc2c(c(=O)[nH]n2C2CCOCC2)C(c2cccc(O)c2)S1 (stereo not drawn)	2.7%
CC(C)(C)OC(=O)Cn1cccc(S(=O)(=O)N2CCCCCC2)c1=O	5.95%
CN(Cc1ccco1)[C@@H]1CN(Cc2nccn2C)[C@@H]2CCCO[C@H]12	11.3%
CN(C)C(=O)CN1CCCC(c2cncc(-c3cccc(Cl)c3)n2)C1 (stereo not drawn)	1.62%
Cc1ccc([C@@H]2CN(S(=O)(=O)N3CCC(C)CC3)C[C@H]2N(C)C)cc1	7.03%
CN(C)C(=O)[C@@H]1CCO[C@@H]2CCN(CCOCc3ccccc3)C[C@H]21	2.7%
COc1ccc(CNCc2nnc3n2CC(C(F)(F)F)CC3)cc1 (stereo not drawn)	9.19%
OC(CN(Cc1ccccc1)Cc1cccnc1)c1cccs1 (stereo not drawn)	-5.95%
c1ccc(O[C@H]2CO[C@@]3(CCN(Cc4ccc5c(c4)OCO5)C3)C2)nc1	7.03%
CN(Cc1ccco1)[C@@H]1CN(Cc2cnn(C)c2)[C@@H]2CCCO[C@H]12	2.7%
CN(C)c1ccc(NC(=O)C2CN(Cc3ccccc3)CCO2)cn1 (stereo not drawn)	10.3%

From ChEMBL document CHEMBL3988442, “University of Dundee, Small-Polar-MMV Screening Library” (2021)
